Compound activity from PubChem BioAssay.
BL2 CD40 inh: CD40 pathway inhibition in BL2 cells. inhibition, % at 10 µM. BL2 NF-kB luciferase reporter, CD40L-induced, 4 h. 83,000 compounds, 0.94% hits. AID 1053188;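 active = mean inhibition of at least 50% with a set share of replicates also reaching that level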;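 also: 0% = neutral control wells and 100% = IKK inhibitor VII at 50 µM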
Active calls of the source: *; i = inactive; [ ] = remark or other dose. The sample as a whole holds a higher share of hits than the screen did.

SMILES | BL2 CD40 inh
CC1CCN(S(=O)(=O)c2ccc3c(c2)oc(=O)n3C)CC1 | 8
C[C@@H]1CN([C@@H](C)CO)C(=O)c2cc(NS(=O)(=O)c3ccc(Cl)cc3)ccc2O[C@H]1CN(C)CC1CCCCC1 | 7[25 µM]
COc1ccc2c3c(n(C)c2c1)[C@@H](CO)NCC31CCN(C(=O)c2ccccc2)CC1 | 8
CNC[C@H]1Oc2c(NC(C)=O)cccc2C(=O)N(C)C[C@H]1C | 9
CCN(CC(=O)Nc1ccccc1C(F)(F)F)C(=O)Cc1sc(C)nc1-c1ccc(F)cc1 | -13
c1ccc(-c2nc(NCc3ccco3)c3ccccc3n2)nc1 | 53*
c1ccc(-c2noc(-c3cccnc3)n2)nc1 | -3
CC(=O)N1CCC(N(CCN2CCOCC2)C(=O)Nc2ccc(Cl)c(Cl)c2)CC1 | -1
COc1ccc2c3c([nH]c2c1)[C@@H](CO)N(Cc1ccc(Cl)cc1)CC31CN(S(C)(=O)=O)C1 | 11[25 µM]
CCOC(=O)c1[nH]c(=S)n(-c2ccccc2)c1C(=O)OCC | 22
C[C@@H]1CC=CC[C@@H](c2ccc3c(c2)OCO3)NC(=O)[C@H](C)N(C)C(=O)c2ccccc2O1 (mixture of isomers) | 13[25 µM]
N#C[C@@H]1[C@@H](c2ccc(C#Cc3cccc(F)c3)cc2)[C@@H](CO)N1C(=O)C1CC1 | 3
C[C@@H]1CN([C@H](C)CO)C(=O)c2cc(NS(=O)(=O)c3cccs3)ccc2O[C@@H](C)CCCCO[C@@H]1CN(C)Cc1ccc(Cl)c(Cl)c1 | 42[25 µM]
CC(C)NC(=O)Nc1ccc2c(c1)CC(=O)N(C)C[C@H](C)[C@H](CN(C)S(C)(=O)=O)O2 | 1
Cc1ccccc1-c1ccc(C2[C@@H]3CN(S(=O)(=O)c4ccccc4C)C[C@H]2N3)cc1 (some centres undefined) | -3
CNc1cc2ncnc(Nc3cccc(Br)c3)c2cc1N | -7[25 µM]
COc1ccccc1-c1cnn2c(NCCc3ccccc3)cc(C)nc12 | -53
NCC(O)COCCC12CC3CC(CC(C3)C1)C2 (centres undefined) | 15
O=C(COC(=O)c1ccccc1C(=O)c1ccc(Cl)c([N+](=O)[O-])c1)NC1CC1 | 98*
CC(C)NC(=O)Nc1ccc2c(c1)C(=O)N(C)C[C@H](C)[C@@H](CN(C)C)O2 | -13
Cc1cc(C(=O)N2CCN(c3ccccc3Cl)CC2)c(C)o1 | 78*
CC(=O)N1[C@@H](CO)[C@@H](c2ccccc2)[C@@H]1CN(CC1CCC1)C(=O)CN(C)C | -10[25 µM]
CS(=O)(=O)N1C[C@@H]2C(c3ccc(-c4ccc(F)cc4)cc3)[C@H](C1)N2CC1CC1 (some centres undefined) | -1
COc1ccc(N2CCN(C(=O)Cn3c(=O)[nH]c4ccccc4c3=O)CC2)cc1 | 29*
Cc1cc(-c2nnc3n2N=C(c2ccc(-c4ccccc4)cc2)CS3)n[nH]1 | 19
SMILES | BL2 CD40 inh
O=[N+]([O-])c1ccc2ncnc(Nc3ccc4c(c3)OCCO4)c2c1 | 36*
N#C/C(=C(\N)Sc1ccc(N)cc1)c1ccccc1C(F)(F)F | -6[25 µM]
c1ccc2nc(-c3nc4ccccc4o3)ccc2c1 | 82*
N#C[C@H]1[C@@H](c2ccc(C#CC3(O)CCCC3)cc2)[C@@H](CO)N1C(=O)C1CCCC1 | -1
CCCC#Cc1ccc([C@H]2[C@@H](C#N)N(C(=O)CN3CCOCC3)[C@@H]2CO)cc1 | 2[25 µM]
Cc1ccc(S(=O)(=O)Nc2ccc3c(c2)C(=O)N([C@H](C)CO)C[C@@H](C)[C@H](CN(C)S(C)(=O)=O)OCCCC[C@@H](C)O3)cc1 | 7
CC(=O)N(C)C[C@H]1Oc2ccc(N)cc2C(=O)N(C)C[C@H]1C | -1
Cc1cc(=O)oc2cc(OC(C)C(=O)N3CCOCC3)c(Cl)cc12 (centres undefined) | 1
CC(=O)Nc1cccc2c1O[C@H](CN(C)C(=O)OC(C)(C)C)[C@@H](C)CN(C)C2=O | 2
CS(=O)(=O)N1C[C@@H]2C(c3ccc(Br)cc3)[C@H](C1)N2CC(F)(F)F (some centres undefined) | 2
N#Cc1cccc(-c2ccc3c(c2)[C@H]2[C@H](CCN2C(=O)CN2CCOCC2)[C@@H](CO)N3)c1 | -7[25 µM]
C[C@H]1CN([C@@H](C)CO)C(=O)Cc2cc(NS(=O)(=O)c3cccs3)ccc2O[C@@H]1CN(C)Cc1ccc(Cl)c(Cl)c1 | 57*
CC(C)NC(=O)N(C)C[C@H]1Oc2c(NS(C)(=O)=O)cccc2C(=O)N(C)C[C@@H]1C | -1
O=C(OCC(=O)N1CCN(c2ccccc2)CC1)c1ccccc1NCCO | 35*
O=C(C1CCCC1)N1[C@@H](CO)[C@@H]2c3ccccc3N(S(=O)(=O)c3ccccc3)C[C@@H]21 | 7
CCc1cnc(N2[C@@H](C#N)[C@@H](c3ccc(C4=CCCC4)cc3)[C@@H]2CO)s1 | 1
O=C(c1ccco1)N1CCN(S(=O)(=O)c2ccc3c(c2)CCN3C(=O)C2CCC2)CC1 | 9
O=C(c1ccccc1)N1CC[C@@H]2[C@@H](CO)Nc3ccc(-c4ccccc4F)cc3[C@@H]21 | -2
CCOC(=O)Cn1cnc2c(sc3nc(C)cc(C)c32)c1=O | -75
C[C@H](CO)N1C[C@H](C)[C@@H](CN(C)Cc2ccc3c(c2)OCO3)Oc2ccc(NC(=O)Nc3ccc(C(F)(F)F)cc3)cc2C1=O | 13
C[C@@H]1CN([C@H](C)CO)C(=O)CCCn2cc(nn2)CO[C@@H]1CN(C)Cc1ccccc1C(F)(F)F | 4[25 µM]
N#C[C@@H]1[C@H](c2ccccc2C2=CCCC2)[C@H](CO)N1C(=O)Cc1ccncc1 | -11[25 µM]
O=C(C[C@H]1C[C@H]2c3cc(NC(=O)Cc4ccncc4)ccc3O[C@H]2[C@@H](CO)O1)NCc1cc(F)ccc1F | -14[25 µM]
